This is a sample that favours compounds with a hit; in the whole collection about 2.7% have one here.
MsrA act – bovine methionine sulfoxide reductase A activation; activation, % at 10.6 µM; 0.3% of 360,000 active; purified bovine MsrA, absorbance read-out; in the data active = activation above about 7.5%;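 note: 0% = vehicle and 100% = reference activator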
rCAG binder – r(CAG) repeat RNA binding. TO-PRO-1 dye displacement fluorescence. inhibition, % at 3 µM. 1.3% of 370,000 active. AID 651821;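 active = inhibition above the plate cutoff, the mean of all test compounds on that plate plus 3 SD, cut at about 35% in these data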;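 note: 0% = DMSO alone and 100% = 100 µM mitoxantrone as full dye displacement; higher means more dye released from RNA so lower well fluorescence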
MsrA inhibitor – inhibits bovine methionine sulfoxide reductase A. purified bovine MsrA, absorbance read-out. inhibition, % at 15.5 µM. 0.75% of 360,000 active; in the data active = inhibition above about 4.5%;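 note: 0% = vehicle wells with enzyme and 100% = reference inhibitor wells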
NadD inh – inhibitors of Staphylococcus aureus NadD. inhibition, % at 20 µM. 0.78% of 360,000 active. purified NadD enzyme, colorimetric absorbance read-out. AID 602399; in the data active = inhibition above about 26%
NadD inh conf – NadD (S. aureus) inhibition, single concentration confirmation; 13% of 2,000 active; inhibition, % at 20 µM; purified S. aureus NadD, colorimetric enzyme assay; shares compounds with NadD inh; in the data active = inhibition mostly above about 42%, no sharp cut-off; inactive = mostly below about 42%
* marks the source's active call; other numbers are inactive results; / = no result given.

SMILES	MsrA act	rCAG binder	MsrA inhibitor	NadD inh	NadD inh conf
CC(OC(=O)[C@@H](NC(=O)c1ccco1)C(C)C)C(=O)Nc1ncc(Cl)cc1Cl (some centres undefined)	-3	1	2	-2	/
Cn1c(SCC(=O)N2c3ccccc3CCc3ccccc32)nnc1-c1cc2ccccc2cc1O	-6	23	4	56*	52*
COc1ccc(Cn2c(C)nc3c(c2=O)c2nc4ccccc4nc2n3Cc2ccco2)cc1	-2	13	4	38*	18
COCCCn1cc(CN2CC(N3CCN(Cc4ccccc4F)CC3)CS2(=O)=O)nn1 (centres undefined)	-3	2	-1	2	/
COC(=O)c1ccc(N2C(c3cc(OC)cc(OC)c3)=Cc3ccc(-c4cccnc4)cc3C2CC(=O)C2CC2)cc1 (centres undefined)	-5	10	2	32*	22
COc1ccc(CN2C(=O)CN(S(C)(=O)=O)CC2(C)C(=O)NC(C)C)cc1OC (centres undefined)	/	0	0	/	/
COc1ccc(-c2csc3ncnc(N4CCN(S(=O)(=O)c5cccc(C(F)(F)F)c5)CC4)c23)cc1	-2	4	0	17	/
CCOc1ccc(CN(C)C(=O)CNC(=O)C2CCCCC2)cc1OC	0	-2	0	-2	/
O=C(N/N=C/c1ccccc1)c1cc(=O)[nH]c2ccccc12	-11	2	1	0	/
C#CCCc1cocc1/C=[N+](\[O-])c1ccc(C(=O)OCC)cc1	-10	32	1	42*	31
Cc1cc(C)c2oc(-c3ccc(C)c(NC(=S)NC(=O)/C=C/c4ccco4)c3)nc2c1	-11	21	1	35*	-2
O=C(O)c1cccc2c1-c1ccccc1/C2=N\Nc1ccccc1	-4	29	0	-5	/
CCOc1ccc(S(=O)(=O)N2CCN=C2c2ccccc2)c(C)c1C	-2	-6	-1	-7	/
Cc1ccc(CN2C(=O)C(Cc3ccccc3)Nc3ncnc(N4CCN(c5ccccc5)CC4)c32)cc1 (centres undefined)	-1	12	2	28*	10
CC(=O)N1CCN(C2=NC(=O)/C(=C\c3cccs3)S2)CC1	-6	-2	2	-7	/
Cc1ccc2c(c1)C(=O)N1c3cc(C)c(C)cc3NC(=O)C1C(=O)N2 (centres undefined)	-4	1	0	-1	/
Cc1ccc(S(=O)(=O)Nc2cccc(C(=O)NCCCn3ccnc3)c2)cc1F	-2	2	0	1	/
CC(=O)c1ccc(NC(=O)CCc2nnc3ccc(N4CCCC4)nn23)cc1	-4	-2	0	-4	/
Oc1ccc(C[C@H]2CN([C@@H](Cc3ccc(O)cc3)CN3CCC[C@@H]3CN3C(=S)NC[C@@H]3Cc3ccccc3)C(=S)N2CC2CCCCCC2)cc1	-4	11	0	47*	27
NS(=O)(=O)c1ccc(NC(=O)/C=C/c2cn(-c3ccccc3)nc2-c2cccc(Cl)c2)cc1	-4	18	4	41*	34
CC(CCC(=O)NN)C1CCC2C3CCC4CC(O)CCC4(C)C3CCC12C (centres undefined)	-2	5	0	38*	6
Cc1nc2nc[nH]c2cc1Br	1	1	0	9	/
Cc1ccccc1COc1ccc(/C(O)=C2/C(=O)C(=O)N(CCCn3ccnc3)C2c2ccco2)cc1 (centres undefined)	-5	15	0	31*	53*
COc1ccc(OC)c(-n2c(O)cnc2Nc2nc(C)cc(C)n2)c1	-3	-2	0	4	/
COc1ccc(/C=N/NC(=O)c2cc(-c3ccc(C)cc3C)nc3ccccc23)cc1COC(C)=O	-2	10	3	38*	-3
SMILES	MsrA act	rCAG binder	MsrA inhibitor	NadD inh	NadD inh conf
COc1ccc(/C=C(\C#N)C(=O)OCC(=O)Nc2ccc(-c3nc4ccc(C)cc4s3)cc2)cc1	-3	8	0	29*	6
Cc1c(NC(=O)/C(C#N)=C/c2ccc(-c3ccc(Cl)c(Cl)c3)o2)c(=O)n(-c2ccccc2)n1C	-3	3	0	33*	8
COc1ccc(/C=C/C2=NN(Cc3ccccc3)C(=O)CC2)cc1	-5	-5	3	-3	/
CC(C)C[C@H]1CNC(=S)N1C[C@H]1CCCN1C[C@H](Cc1ccccc1)N1C[C@H](Cc2ccc(O)cc2)N(CC2CCCCCC2)C1=S	-2	9	-1	42*	-12
COc1ccc(COc2cc(-c3cccc(OC)c3)nc3ccc(NC(=O)c4ccc(C)cc4)cc23)cc1	-1	16	2	40*	20
COc1ccc(CCNC(=O)CSc2nc3c(sc(=S)n3-c3ccccc3)c(=O)[nH]2)cc1OC	-3	19	4	4	/
O=C(NCc1ccco1)c1cccc2c1C(=O)c1ccc(N3CCC(Cc4ccccc4)CC3)cc1S2(=O)=O	-2	/	/	39*	5
Cc1ccc(S(=O)(=O)N/N=C/c2ccccc2O)cc1	3	2	1	-5	/
Cc1cccc(C)c1NC(=O)c1cn(-c2ccccc2)nc1-c1ccccc1	-2	0	1	4	/
O=C(/C=C/c1ccco1)Nc1sc2c(c1C(=O)O)CCC2	-10	27	3	-8	/
NNC(=O)c1oc2nc(-c3ccccc3)cc(-c3ccccc3)c2c1N	-1	12	1	31*	12
CC(=O)Nc1ccc(N=Cc2c(O)c(C(=O)Nc3ccccc3)cc3ccccc23)cc1	/	13	2	/	/
Cc1ccc(S(=O)(=O)Nc2cccc(-c3ccc(N4CCCCCC4)nn3)c2)cc1	-4	13	1	34*	21
Cc1nc(SCC(=O)c2cc3ccccc3oc2=O)c(C#N)c(-c2cccs2)c1C(=O)Nc1ccccc1	-3	17	0	33*	2
N=c1c(S(=O)(=O)c2ccccc2)cc2c(=O)n3ccccc3nc2n1Cc1ccco1	-4	8	-1	16	/
O=C(c1nc2ccccn2c1CNCCCn1nnc2ccccc21)N1CCOCC1	-3	0	-1	3	/
Cc1nn(Cc2ccc(Cl)c(Cl)c2)c(C)c1NC(=O)c1cn(-c2ccccc2)nc1-c1ccccc1	-11	5	0	33*	34
Cc1ccc(S(=O)(=O)CC(=O)Nc2cc(C)on2)cc1	-2	7	0	-1	/
C/C(=N\Nc1cccc([N+](=O)[O-])c1)c1cc2ccccc2o1	-3	2	2	-10	/
O=C(N/N=C/c1ccccn1)c1cc(-c2ccc(Br)cc2)nc2ccccc12	-2	1	0	32*	6
